Measured values reported in the supplement of paper PMC11732987, “Enantioselective OTUD7B fragment discovery through chemoproteomics screening and high-throughput optimisation” (Communications Chemistry, 2025).

Tests used:
Test in all cases: log2 ratio of Biotin-Ahx-Ub-VS probe labelling (fragment/DMSO); higher = less target engagement (more negative = stronger competition), active = hit call of the paper (q ≤ 0.05, log2 ratio ≤ -1)
Conditions in all cases: compound concentration: 200 uM; treatment time: 3 h
USP34 = USP34 (UniProt Q70CQ2)
Sequence of USP34 (Q70CQ2 whole entry, the tested form may be a part): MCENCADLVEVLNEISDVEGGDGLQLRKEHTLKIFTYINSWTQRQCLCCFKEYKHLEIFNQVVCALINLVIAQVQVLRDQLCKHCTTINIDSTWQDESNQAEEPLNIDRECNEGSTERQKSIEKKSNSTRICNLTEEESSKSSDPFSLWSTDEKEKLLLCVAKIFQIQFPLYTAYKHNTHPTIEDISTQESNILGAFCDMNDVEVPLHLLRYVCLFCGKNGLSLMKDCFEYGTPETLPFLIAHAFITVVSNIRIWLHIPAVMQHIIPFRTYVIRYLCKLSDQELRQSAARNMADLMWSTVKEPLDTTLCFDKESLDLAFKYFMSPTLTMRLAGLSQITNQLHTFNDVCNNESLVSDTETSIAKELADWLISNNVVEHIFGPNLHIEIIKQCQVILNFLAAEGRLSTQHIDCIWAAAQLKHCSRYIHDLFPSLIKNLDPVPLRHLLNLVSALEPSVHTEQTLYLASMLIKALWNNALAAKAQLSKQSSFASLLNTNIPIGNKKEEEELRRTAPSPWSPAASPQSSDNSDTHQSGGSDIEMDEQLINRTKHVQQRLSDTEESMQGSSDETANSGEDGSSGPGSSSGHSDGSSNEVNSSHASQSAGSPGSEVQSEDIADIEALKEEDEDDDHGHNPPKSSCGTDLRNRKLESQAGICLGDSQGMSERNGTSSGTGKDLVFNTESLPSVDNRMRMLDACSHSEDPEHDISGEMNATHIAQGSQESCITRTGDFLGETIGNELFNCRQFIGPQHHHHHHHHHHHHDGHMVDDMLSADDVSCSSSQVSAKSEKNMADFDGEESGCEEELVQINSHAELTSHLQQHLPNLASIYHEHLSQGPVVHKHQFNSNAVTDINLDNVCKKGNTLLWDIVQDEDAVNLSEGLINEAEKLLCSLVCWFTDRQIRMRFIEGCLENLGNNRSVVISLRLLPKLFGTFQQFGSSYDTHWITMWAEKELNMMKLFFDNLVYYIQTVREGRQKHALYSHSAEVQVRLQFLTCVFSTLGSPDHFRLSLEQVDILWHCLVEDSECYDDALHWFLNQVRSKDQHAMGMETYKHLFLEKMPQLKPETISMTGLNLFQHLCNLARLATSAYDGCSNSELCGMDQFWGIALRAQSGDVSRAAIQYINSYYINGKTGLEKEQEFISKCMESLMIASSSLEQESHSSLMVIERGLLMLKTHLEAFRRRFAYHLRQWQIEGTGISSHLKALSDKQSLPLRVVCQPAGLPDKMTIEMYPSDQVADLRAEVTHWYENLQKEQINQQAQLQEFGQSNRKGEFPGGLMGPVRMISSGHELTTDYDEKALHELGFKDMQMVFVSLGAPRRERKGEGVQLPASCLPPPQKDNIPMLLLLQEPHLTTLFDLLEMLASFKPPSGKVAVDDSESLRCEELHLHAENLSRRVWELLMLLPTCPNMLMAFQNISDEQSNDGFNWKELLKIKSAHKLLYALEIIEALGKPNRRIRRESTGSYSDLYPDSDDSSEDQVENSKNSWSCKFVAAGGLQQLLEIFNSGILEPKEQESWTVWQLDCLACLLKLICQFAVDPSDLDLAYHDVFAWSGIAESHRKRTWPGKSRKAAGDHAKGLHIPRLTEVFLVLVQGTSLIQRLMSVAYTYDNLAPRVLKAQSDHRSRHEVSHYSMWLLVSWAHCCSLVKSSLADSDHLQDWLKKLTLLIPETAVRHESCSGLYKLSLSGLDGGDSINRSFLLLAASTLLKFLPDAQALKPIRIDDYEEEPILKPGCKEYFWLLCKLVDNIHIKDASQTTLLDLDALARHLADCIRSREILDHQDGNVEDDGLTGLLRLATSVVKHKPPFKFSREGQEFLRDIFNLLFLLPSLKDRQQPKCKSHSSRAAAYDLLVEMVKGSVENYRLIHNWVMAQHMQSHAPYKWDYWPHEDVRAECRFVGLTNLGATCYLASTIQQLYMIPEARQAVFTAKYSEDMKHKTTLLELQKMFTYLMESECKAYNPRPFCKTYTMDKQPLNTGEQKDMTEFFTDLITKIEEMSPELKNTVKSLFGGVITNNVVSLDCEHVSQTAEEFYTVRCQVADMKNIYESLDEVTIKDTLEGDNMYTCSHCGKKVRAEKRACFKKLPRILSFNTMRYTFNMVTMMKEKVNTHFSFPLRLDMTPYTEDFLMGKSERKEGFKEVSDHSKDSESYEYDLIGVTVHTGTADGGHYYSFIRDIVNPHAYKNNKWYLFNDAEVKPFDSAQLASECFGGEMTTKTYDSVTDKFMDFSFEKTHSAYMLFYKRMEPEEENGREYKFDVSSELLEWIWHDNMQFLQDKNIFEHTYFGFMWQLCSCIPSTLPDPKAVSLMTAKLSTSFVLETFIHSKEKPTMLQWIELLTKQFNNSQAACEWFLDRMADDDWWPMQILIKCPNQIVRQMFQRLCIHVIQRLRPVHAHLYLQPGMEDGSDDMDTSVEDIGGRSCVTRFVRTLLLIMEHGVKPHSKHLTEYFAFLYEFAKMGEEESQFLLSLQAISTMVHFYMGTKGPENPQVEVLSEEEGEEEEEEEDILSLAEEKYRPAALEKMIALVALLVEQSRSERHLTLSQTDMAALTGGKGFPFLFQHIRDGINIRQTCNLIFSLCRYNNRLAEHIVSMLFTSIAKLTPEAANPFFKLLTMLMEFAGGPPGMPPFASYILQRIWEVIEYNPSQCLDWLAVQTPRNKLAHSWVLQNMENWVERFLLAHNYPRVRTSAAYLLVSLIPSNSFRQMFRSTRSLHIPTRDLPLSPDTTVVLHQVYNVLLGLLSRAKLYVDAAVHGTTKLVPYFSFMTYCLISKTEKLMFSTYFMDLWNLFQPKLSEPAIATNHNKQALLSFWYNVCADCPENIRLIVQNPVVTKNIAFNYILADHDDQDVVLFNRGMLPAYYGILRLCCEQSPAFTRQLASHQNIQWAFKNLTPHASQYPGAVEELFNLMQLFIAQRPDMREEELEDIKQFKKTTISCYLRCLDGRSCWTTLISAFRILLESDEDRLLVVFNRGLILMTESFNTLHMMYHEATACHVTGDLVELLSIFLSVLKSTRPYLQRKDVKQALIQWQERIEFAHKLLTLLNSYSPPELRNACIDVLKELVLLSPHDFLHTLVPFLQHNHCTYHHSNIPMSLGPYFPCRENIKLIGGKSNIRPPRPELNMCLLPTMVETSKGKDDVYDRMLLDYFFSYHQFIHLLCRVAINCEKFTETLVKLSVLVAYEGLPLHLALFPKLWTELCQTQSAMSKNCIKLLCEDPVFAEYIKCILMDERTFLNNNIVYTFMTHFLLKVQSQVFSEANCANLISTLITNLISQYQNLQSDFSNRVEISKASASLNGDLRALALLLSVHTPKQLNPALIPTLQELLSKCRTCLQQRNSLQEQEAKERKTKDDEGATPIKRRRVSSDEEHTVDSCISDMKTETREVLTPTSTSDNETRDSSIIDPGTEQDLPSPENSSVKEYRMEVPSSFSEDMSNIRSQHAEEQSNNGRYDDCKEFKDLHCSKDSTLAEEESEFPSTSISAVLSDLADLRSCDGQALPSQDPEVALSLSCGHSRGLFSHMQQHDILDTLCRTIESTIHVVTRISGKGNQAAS
How it was run: (§1)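 HEK293T lysate (495 µg per sample, in Tris/CHAPS/IGEPAL buffer with protease inhibitors) was treated in triplicate with fragment at 200 µM or with DMSO for 3 h. It was then treated with Biotin-Ahx-Ub-VS (0.5 µM final) for 1 h. Labelled DUBs were NeutrAvidin-enriched, digested with LysC and trypsin, and run by diaPASEF LC-MS/MS. Spectronaut label-free quantities were global-median-normalised. Values are average log2 ratios fragment/DMSO by unpaired t-test, using proteins with ≥2 unique peptides.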

USP36 = biological target: T1, USP36 (UniProt Q9P275)
T1 sequence (whole entry): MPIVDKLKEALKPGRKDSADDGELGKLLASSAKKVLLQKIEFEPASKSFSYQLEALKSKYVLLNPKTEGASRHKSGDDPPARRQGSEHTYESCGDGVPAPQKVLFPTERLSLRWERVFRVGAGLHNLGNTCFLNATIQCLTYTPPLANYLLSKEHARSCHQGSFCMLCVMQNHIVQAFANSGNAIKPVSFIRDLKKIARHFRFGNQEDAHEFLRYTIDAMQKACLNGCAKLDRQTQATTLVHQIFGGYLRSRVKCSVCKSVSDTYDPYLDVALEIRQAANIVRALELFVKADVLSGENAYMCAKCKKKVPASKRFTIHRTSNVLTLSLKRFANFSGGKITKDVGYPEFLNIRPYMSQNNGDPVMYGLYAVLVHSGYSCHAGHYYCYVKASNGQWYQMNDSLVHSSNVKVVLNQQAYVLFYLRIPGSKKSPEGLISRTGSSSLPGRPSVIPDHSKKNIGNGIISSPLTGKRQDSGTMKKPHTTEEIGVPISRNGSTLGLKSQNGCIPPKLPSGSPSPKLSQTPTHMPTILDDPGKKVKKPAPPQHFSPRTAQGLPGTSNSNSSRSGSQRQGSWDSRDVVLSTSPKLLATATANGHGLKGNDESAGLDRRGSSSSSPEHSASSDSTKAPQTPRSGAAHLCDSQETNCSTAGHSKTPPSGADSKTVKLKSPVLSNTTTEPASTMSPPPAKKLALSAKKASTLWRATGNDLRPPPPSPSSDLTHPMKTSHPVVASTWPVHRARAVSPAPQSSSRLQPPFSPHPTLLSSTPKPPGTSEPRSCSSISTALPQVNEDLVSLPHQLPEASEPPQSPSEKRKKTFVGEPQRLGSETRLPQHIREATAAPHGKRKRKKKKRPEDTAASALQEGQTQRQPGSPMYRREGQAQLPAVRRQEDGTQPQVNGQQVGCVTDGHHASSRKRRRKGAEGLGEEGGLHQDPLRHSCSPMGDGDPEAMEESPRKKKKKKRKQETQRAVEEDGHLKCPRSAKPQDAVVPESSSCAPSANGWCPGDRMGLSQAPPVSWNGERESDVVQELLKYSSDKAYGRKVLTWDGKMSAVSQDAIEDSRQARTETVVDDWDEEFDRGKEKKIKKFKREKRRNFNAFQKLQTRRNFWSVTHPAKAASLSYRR
How it was run: as §1

USP38 = biological target: T2, USP38 (UniProt Q8NB14)
T2 sequence (whole entry): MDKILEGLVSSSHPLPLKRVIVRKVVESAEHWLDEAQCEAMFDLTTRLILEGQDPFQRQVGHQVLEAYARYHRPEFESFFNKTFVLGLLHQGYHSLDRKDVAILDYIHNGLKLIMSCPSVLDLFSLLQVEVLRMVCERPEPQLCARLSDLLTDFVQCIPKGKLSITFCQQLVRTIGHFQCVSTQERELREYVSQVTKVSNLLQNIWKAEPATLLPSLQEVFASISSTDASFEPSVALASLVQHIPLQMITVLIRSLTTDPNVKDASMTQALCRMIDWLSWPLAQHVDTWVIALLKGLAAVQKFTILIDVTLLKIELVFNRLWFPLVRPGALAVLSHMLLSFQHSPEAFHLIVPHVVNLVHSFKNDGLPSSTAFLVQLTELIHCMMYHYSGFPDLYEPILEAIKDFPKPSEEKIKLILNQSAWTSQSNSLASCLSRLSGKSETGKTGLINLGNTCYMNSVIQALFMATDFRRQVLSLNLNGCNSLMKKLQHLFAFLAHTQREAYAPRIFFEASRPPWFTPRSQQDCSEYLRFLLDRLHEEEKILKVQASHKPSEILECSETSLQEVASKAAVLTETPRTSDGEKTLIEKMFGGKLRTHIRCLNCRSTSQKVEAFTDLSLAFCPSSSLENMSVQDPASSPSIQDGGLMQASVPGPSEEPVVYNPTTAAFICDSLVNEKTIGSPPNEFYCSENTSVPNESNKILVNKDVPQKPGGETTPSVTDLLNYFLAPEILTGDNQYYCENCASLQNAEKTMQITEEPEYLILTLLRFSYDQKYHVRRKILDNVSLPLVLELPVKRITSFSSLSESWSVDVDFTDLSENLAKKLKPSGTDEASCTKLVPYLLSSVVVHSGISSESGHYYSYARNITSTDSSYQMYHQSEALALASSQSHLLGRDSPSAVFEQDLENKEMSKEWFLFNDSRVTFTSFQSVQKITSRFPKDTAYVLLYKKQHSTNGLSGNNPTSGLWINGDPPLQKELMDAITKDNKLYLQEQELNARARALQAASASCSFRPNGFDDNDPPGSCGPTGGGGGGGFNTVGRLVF
How it was run: as §1

USP39 = biological target: T3, USP39 (UniProt Q53GS9)
T3 sequence (whole entry): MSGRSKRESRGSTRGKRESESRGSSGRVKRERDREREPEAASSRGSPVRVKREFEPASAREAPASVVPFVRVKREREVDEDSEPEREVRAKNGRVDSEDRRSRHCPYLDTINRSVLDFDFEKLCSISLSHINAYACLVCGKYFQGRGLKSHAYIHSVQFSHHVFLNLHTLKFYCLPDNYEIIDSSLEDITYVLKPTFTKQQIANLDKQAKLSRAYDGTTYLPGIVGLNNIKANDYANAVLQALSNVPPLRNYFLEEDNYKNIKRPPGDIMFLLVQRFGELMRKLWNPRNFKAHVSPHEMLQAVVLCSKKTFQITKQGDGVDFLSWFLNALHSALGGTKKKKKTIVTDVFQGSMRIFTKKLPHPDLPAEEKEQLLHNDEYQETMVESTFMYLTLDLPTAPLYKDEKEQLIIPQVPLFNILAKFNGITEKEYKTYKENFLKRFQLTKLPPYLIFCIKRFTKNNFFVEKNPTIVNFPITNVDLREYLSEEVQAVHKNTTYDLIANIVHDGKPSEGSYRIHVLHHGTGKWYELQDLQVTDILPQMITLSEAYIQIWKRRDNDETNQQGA
How it was run: as §1

USP4 = biological target: T4, USP4 (UniProt Q13107)
T4 sequence (whole entry): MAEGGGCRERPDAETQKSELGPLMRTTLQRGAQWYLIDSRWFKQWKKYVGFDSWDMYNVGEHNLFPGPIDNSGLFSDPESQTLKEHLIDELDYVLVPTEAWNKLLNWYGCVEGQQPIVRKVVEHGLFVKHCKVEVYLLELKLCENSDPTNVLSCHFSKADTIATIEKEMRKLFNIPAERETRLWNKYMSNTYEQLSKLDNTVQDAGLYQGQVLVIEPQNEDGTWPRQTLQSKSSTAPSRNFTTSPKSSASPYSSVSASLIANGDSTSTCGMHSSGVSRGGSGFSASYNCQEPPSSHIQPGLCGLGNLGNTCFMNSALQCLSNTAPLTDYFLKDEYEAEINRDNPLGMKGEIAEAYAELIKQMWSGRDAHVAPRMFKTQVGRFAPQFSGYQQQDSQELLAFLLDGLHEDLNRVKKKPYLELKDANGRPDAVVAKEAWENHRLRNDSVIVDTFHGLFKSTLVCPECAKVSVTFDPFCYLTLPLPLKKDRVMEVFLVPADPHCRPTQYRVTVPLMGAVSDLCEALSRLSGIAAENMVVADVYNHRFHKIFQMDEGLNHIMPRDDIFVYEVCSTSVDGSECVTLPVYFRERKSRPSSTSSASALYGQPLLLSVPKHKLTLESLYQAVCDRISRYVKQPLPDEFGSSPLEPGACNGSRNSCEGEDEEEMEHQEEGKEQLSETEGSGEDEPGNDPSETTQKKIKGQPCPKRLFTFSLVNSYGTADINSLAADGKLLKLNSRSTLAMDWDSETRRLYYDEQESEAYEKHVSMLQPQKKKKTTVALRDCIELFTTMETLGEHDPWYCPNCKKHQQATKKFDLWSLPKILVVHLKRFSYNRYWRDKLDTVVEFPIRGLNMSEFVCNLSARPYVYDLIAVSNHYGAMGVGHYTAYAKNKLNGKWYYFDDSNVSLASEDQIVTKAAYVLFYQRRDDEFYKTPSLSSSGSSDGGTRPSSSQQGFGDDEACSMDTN
How it was run: as §1

Measured: log2 ratio of Biotin-Ahx-Ub-VS probe labelling

O=C(CCl)N1CCOC2(CCC2)C1
inactive: USP34 0.118 | USP36 0.102 | USP38 0.253 | USP39 0.11 | USP4 -0.266
